Our source for the outcome values is PubChem BioAssay AID602376 (Johns Hopkins Ion Channel Center, 2012).

Entries with a potency or affinity are not part of this list. Results filed as inconclusive are left out. Calls of active or inactive are those of the source.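 Rule for the calls: active = raises choline transporter activity at one or more tested doses and gives a fitted dose-response curve; inconclusive = no clear call, values can overlap the other calls; inactive = no choline transporter activation at any dose, or no curve.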

For this assay, the target named is High affinity choline transporter 1 (Homo sapiens) (UniProt Q9GZV3). Nature of the assay: human choline transporter potentiators, potency – cell-based, 10-point CRC, membrane potential dye, dose response (AID 602376). To be noted: HEK293-CHT, choline-induced membrane potential dye, cells express CHT LV-AA mutant; series mostly up to 67 µM.
Chain of High affinity choline transporter 1 (Homo sapiens) (Q9GZV3 whole entry, looked up): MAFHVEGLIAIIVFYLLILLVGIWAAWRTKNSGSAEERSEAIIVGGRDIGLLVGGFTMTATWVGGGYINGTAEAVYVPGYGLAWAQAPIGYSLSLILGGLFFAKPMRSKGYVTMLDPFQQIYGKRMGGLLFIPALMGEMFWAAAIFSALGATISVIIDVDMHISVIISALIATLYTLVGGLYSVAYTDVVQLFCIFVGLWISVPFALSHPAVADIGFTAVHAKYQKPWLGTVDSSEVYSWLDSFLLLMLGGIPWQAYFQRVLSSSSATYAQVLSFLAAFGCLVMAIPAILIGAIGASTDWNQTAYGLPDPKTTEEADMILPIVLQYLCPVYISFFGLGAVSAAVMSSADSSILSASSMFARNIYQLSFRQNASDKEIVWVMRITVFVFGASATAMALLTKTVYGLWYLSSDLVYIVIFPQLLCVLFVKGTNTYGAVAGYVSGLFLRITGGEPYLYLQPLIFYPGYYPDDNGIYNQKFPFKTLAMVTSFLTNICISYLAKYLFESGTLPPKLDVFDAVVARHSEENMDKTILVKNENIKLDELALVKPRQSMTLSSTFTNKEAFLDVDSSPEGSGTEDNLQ
Consider `CCCCCn1c(=O)c(C(=O)NCc2ccncc2)c(O)c2ccccc21`, for which the result was inactive. The same measure for `CCCOC(=O)c1ccc(-[n+]2c(-c3ccccc3)cc(-c3ccccc3)cc2-c2ccccc2)cc1`: “inactive”.

As to `COc1ccc(C2NCc3ccc4c(c3-n3cccc32)OCO4)cc1O` (stereo not drawn), the result was inactive.
